Hits are enriched below; roughly 10% of the tested compounds scored in any of these assays.
HP1b chromo inh – inhibitors of HP1-beta chromodomain binding to methylated histone tails; P83916; actives 0.56% (n = 390,000); AlphaScreen HP1-beta / biotin-H3K9me3 peptide binding; Potency, µM (top dose mostly 114 µM), for the others: top-dose activity change, negative = inhibition, actives largely listed as inhibitors; note: potency is the fitted concentration of half-maximal effect; nearly all actives have a fitted effect of over 70% in size
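Compound inhibition of the preformed complex between 50 nM HP1-beta and 50 nM biotinylated H3K9me3 peptide was read by AlphaScreen. Buffer was PBS pH 7.4 with 0.01% Tween-20. Incubations ran 30 min at room temperature, with 10 ug/mL donor/acceptor beads.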
CtBP-E1A inh – inhibitors of CtBP/E1A interaction; AID 651724; activity change, % (test concentration not listed); AlphaScreen GST-E1A/His-CtBP binding, 1536-well; active compounds read low; actives 0.49% (n = 340,000); in the data active = activity change below about -65%; inconclusive = mostly about -30% to -63%; note: % is set by controls: 0 for no effect and ±100 for the full control effect
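Homogeneous bead-based format: GST-tagged E1A captured on glutathione donor beads, His-tagged CtBP on nickel acceptor beads; compounds precede bead addition by 2 h at 37 °C.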
BAZ2B block – inhibitors of human BAZ2B bromodomain | Q9UIF8 | AlphaScreen BAZ2B-H3K14Ac peptide displacement | Potency, µM (series often up to 114 µM), inactives show at the highest dose activity change, negative = inhibition, usual class: inhibitors | actives 4.4% (n = 360,000) | AID 504333; note: potency is the fitted concentration of half-maximal effect; % is set by controls: 0 for no effect and ±100 for the full control effect; nearly all actives have a fitted effect of over 60% in size
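BAZ2B (50 nM) with biotin-H3(5-23)K14Ac peptide (50 nM) in PBS pH 7.4, 0.01% Tween-20, preformed 30 min, then compound 30 min at room temperature; top concentration 110uM. AlphaScreen streptavidin donor/nickel chelate acceptor beads (10 ug/mL final), 20 min dark, signal read.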
Six1-Eya2 blk – blocks human Six1 binding to Eya2; Q15475+O00167; AlphaScreen GST-Six1/His-Eya2 binding, biochemical; active compounds read low; activity change, % (test concentration not listed); actives 0.56% (n = 360,000); in the data active = activity change below about -65%; inconclusive = mostly about -30% to -63%; note: % is set by controls: 0 for no effect and ±100 for the full control effect
Target sequence (O00167 whole entry, looked up): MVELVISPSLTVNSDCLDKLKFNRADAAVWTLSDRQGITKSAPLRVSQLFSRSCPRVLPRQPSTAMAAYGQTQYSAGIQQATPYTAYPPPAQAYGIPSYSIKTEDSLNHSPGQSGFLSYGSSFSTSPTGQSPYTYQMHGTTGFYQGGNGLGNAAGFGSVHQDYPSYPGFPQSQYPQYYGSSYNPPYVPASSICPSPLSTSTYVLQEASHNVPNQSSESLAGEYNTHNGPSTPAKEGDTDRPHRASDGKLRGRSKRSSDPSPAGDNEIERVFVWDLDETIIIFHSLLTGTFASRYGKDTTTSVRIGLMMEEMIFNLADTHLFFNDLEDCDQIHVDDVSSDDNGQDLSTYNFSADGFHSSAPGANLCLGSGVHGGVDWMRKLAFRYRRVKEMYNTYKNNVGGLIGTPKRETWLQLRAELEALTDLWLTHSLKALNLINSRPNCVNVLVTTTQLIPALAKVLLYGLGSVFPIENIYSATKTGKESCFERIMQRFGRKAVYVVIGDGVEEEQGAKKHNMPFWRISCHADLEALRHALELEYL
Target sequence (Q15475 whole entry, looked up): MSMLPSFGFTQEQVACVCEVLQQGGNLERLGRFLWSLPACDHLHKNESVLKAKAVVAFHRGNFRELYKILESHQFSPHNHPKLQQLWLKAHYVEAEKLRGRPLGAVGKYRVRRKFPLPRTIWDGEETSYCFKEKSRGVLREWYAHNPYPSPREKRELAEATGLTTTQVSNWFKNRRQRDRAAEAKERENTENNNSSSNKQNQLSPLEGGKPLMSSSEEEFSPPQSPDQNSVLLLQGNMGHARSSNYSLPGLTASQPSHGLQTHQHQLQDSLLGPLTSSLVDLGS
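Compounds are tested against tagged Six1 and Eya2 proteins bridged by glutathione donor and nickel acceptor beads; after a one-hour incubation at 37 °C without light, AlphaScreen emission is recorded.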
G9a block – inhibitors of human histone lysine methyltransferase G9a; Potency, µM (top dose mostly 102 µM), for the others: at the highest dose activity, negative = inhibition, usual class: inhibitors; actives 8.8% (n = 350,000); G9a H3K9 monomethylation, AlphaScreen, 2 h; Q96KQ7; note: potency is the fitted concentration of half-maximal effect; % is set by controls: 0 for no effect and ±100 for the full control effect; nearly all actives have a fitted effect of over 75% in size
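Using a bead-based AlphaScreen, monomethylated H3K9 product from 2 h room-temperature reactions (G9a 20 nM, peptide 500 nM, SAM 20 uM) was detected with 0.5 ug/mL rabbit anti-H3K9me1 antibody.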
JMJD2A Tudor – JMJD2A Tudor domain (human) inhibition | AlphaScreen JMJD2A-Tudor / H3K4me3 peptide binding | actives 4.4% (n = 390,000) | Potency, µM (titrated, usually from 114 µM), without a hit: top-dose activity change, negative = inhibition, hits mostly inhibitors | AID 504339 | O75164; note: potency is the fitted concentration of half-maximal effect; % is set by controls: 0 for no effect and ±100 for the full control effect; nearly all actives have a fitted effect of over 50% in size
* hit, by the source's call; ? = inconclusive; · = no result shown; [ ] = another dose, or the depositor's remark. Unless noted, calls come from the whole dose curve; as a rule, active = well fitted inhibition curve with a large enough effect; inconclusive = small, poorly fitted or top-dose-only effect; inactive = no such curve, though single readings can be large or run the other way.

SMILES	HP1b chromo inh	CtBP-E1A inh	BAZ2B block	Six1-Eya2 blk	G9a block	JMJD2A Tudor
CCCCNC(=O)c1nn2c(C(F)(F)F)cc(-c3ccc(OC)cc3)nc2c1Br	22.6%	-2.0	0.5%	-19.1	0.0%[59 µM]	35.5µM*
COc1ccc(-c2ccc(N(C)C)cc2)cc1[C@H]1[C@H]2C=CC[C@@H](C)[C@@H]2C(=O)N1Cc1ccccc1	?	?	?	-26.2	?	5.62µM*
O=C(CSc1n[nH]c(=O)[nH]c1=O)c1ccccc1	2.1%	2.4	?	1.1	?	-25.8%
Cc1ccc(-c2cn3c(n2)sc2cc(C(=O)NCc4cccs4)ccc23)cc1	33.2%	·	-7.5%	·	-8.5%[59 µM]	-16.4%
CSc1nnc(Nc2ccccc2C)s1	28.8%	4.1	0.9%	1.4	28.2µM*	-10.7%
COC(=O)C(C(=O)OC)C(C[N+](=O)[O-])c1ccc(OC)c(OC)c1 (centres undefined)	34.2%	0.8	3.7%[57.1 µM]	0.8	13.9%[59 µM]	2.9%
O=[N+]([O-])c1cccc(C([O-])=C(C(=S)Nc2cccc3ccccc23)[n+]2ccccc2)c1	?	-25.2	·	-23.1	·	?
CCOc1ccc(NC(=O)CN(C)C(=O)c2cc([N+](=O)[O-])ccc2N2CCOCC2)cc1OCC	18.8%	5.4	1.2%	-6.9	-31.8%[59 µM]	-8.3%
Cc1cc(C)c(N=C2CCCN2Cc2ccccc2)c(C#N)c1	93.9%	14.3	42.6%	22.2	13.9%[59 µM]	54.0%
COc1ccc2[nH]c(-c3ccccc3)cc(=O)c2c1	·	·	·	·	0.8%	·
Cn1c(=O)c([N+](=O)[O-])c(-n2cnc3ccccc32)c2ccccc21	24.2%	1.6	-14.0%	-0.7	-46.4%[59 µM]	-22.1%
COc1ccc(-n2c(C)cc(/C=C3\C(=N)N4N=C(CC(=O)N5CCOCC5)SC4=NC3=O)c2C)cc1	15.7%	·	44.7µM*	-17.8	-4.8%[0.0925 µM]	-34.1%
CC(=O)N1c2ccc(S(=O)(=O)N(C)CC(=O)NCc3ccc(C)cc3)cc2CC1C (centres undefined)	51.4%	-24.7	-11.0%	6.8	·	-10.7%
CCN(C(=O)C(C)N1C(=O)/C(=C/c2cccs2)SC1=S)C1CCS(=O)(=O)C1 (centres undefined)	37.9%	·	?	-17.3	44.7µM*	26.5%
O=C(COC(=O)c1ccc(F)cc1F)NC(=O)Nc1ccc2c(c1)OCCO2	34.2%	1.2	14.5%	-0.7	-7.5%[12.7 µM]	-9.4%
O=C1CN(C(=O)CNCc2ccc(Cl)cc2)c2ccccc2N1	?	-8.9	70.8µM*	6.7	25.1µM*	10µM*
COc1cc(C(CC(=O)N2CCCC2)c2c(OC)cc(OC)c3c(-c4ccccc4)cc(=O)oc23)cc(OC)c1OC (centres undefined)	-13.0%	-5.6	50.1µM*	-4.0	7.3%[12.7 µM]	56.2µM*
Cn1c(N)c(C(=O)/C=C/c2ccccc2)c(=O)[nH]c1=O	-23.8%	-13.0	-2.1%	-5.5	?	-24.0%
CCCCOc1ccc(C(=O)NN2CCOCC2)cc1	28.4%	0.0	·	7.5	·	7.9%
COc1ccc(S(=O)(=O)CCC(=O)N2CCN(c3ccc(C(C)=O)cc3)CC2)cc1	46.4%	7.6	-38.8%	-1.3	31.6µM*	-12.2%
O=C(NN=C1CCC(=NNC(=O)c2ccccn2)CC1)c1ccccn1	32.7%	-75.1*	7.94µM*	-67.5*	·	22.4µM*
COc1ccc(S(=O)(=O)Nc2cccc3ccccc23)cc1	21.6%	·	·	·	·	-23.3%
O=C(Nc1nc(=O)c2ccccc2s1)c1ccc(Cl)cc1	26.7%	-3.6	-19.3%	2.2	3.98µM*	-17.1%[11.4 µM]
O=C(COn1nnc2ccc(C(F)(F)F)cc21)Nc1c(Cl)cccc1Cl	2.8%	0.0	6.5%	5.8	-11.4%[59 µM]	-11.6%
CO/C([O-])=N/c1c[n+](-c2ccc(C)cc2)no1	31.8%	7.5	7.0%	2.2	20µM*	-23.0%
SMILES	HP1b chromo inh	CtBP-E1A inh	BAZ2B block	Six1-Eya2 blk	G9a block	JMJD2A Tudor
COc1ccc(C(=O)NC(=S)NNC(=O)c2ccccc2O)cc1	20.1%	-11.9	4.1%	-92.2*	12.1%	-18.0%
O=c1oc2ccccc2nc1/C=C(O)/C=C\c1ccccc1	24.3%	-0.2	?	-8.8	56.2µM*	-20.7%
Cc1cc(C)c2c(=O)c3c(oc2c1)C(=O)N(Cc1ccco1)C3c1ccccc1F (centres undefined)	60.4%	·	-2.8%	·	2.7%[59 µM]	0.6%
CCCCCCCCNC(=O)/C(C#N)=C/c1ccccc1[N+](=O)[O-]	-25.1%	-2.9	-2.1%	3.2	39.8µM*	?
CCC1(C)Cc2c(sc3nc(SC)n(-c4ccc(C)cc4)c(=O)c23)CO1 (centres undefined)	2.6%	·	-0.3%	·	-3.7%[59 µM]	-18.3%
CCn1c(N)c(C(=O)NCc2ccco2)sc1=S	?	-7.6	?	-5.6	10µM*	?
NC(COCc1ccccc1)c1csc(Nc2ccccn2)n1 (centres undefined)	·	-90.1*	·	-89.0*	·	·
CN1CC(=O)N(CC(=O)Nc2ccc(Cl)c(C(F)(F)F)c2)c2ccccc2C1=O	30.6%	·	3.9%	·	7.2%[59 µM]	-18.7%
Cc1ccc(-c2cc(C(=O)NCCCn3ccnc3)c3cc(Br)ccc3n2)o1	-16.6%	-22.0	-1.6%	-20.7	?	79.4µM*
Fc1ccc(NC(=S)NN=C2CCCCCC2)cc1	-24.2%	-10.5	?	-4.1	35.5µM*	56.2µM*
C=CCOc1ccc2c(=O)n(C)c3ccccc3c2c1	45.0%	·	·	·	·	1.4%
O=C(C1CCN(S(=O)(=O)c2ccccc2)CC1)N1CCCCC1	14.0%	5.3	-10.6%	0.9	26.6%	8.1%
CCCCC(=O)N(C)c1c(CC)nc2c(OCc3cc(Cl)cc(Cl)c3)cccn12	·	-14.2	·	23.6	·	·
COc1ccc(/C=C2\SC(=S)N(CCC(=O)N3CCOCC3)C2=O)cc1	4.3%	-0.1	14.2%	-12.5	43.2%[12.7 µM]	-12.9%
COc1ccc(NC2C=CS(=O)(=O)C2)cc1 (centres undefined)	45.5%	7.4	-3.4%	-0.3	6.0%[59 µM]	-16.2%
O=C(c1ccc(-c2ccc([N+](=O)[O-])cc2Cl)o1)N1CCOCC1	22.4%	3.3	-34.6%	9.8	44.7µM*	-5.6%
O=C(O)CN1C2=NCCCN2c2ccccc21	13.5%	0.8	-25.4%	2.2	?	5.4%
CCS(=O)(=O)c1nn2c(N)c(/C=C3/C=CC(=O)C(OC)=C3)c(=O)nc2s1	12.4%	-21.1	-7.0%	-17.6	?	-19.9%
COc1cc(-c2[nH]ncc2CN2CCSCC2)cc(OC)c1OC	-2.0%	-9.0	-3.5%	-4.5	-3.1%	-6.9%

Compound activity (PubChem BioAssay)
